Reference: PubChem BioAssay AID743286 (National Center for Advancing Translational Sciences (NCATS), 2014)
About 340 (31%) of roughly 1,100 compounds were called active. Inconclusive results (about 40%) are left out. The list is a sample of the results. Unmarked numbers belong to inactive results. The call rests on the fitted dose curve; in most records, active means well fitted inhibition curve with a large enough effect; inconclusive means small, poorly fitted or top-dose-only effect; inactive means flat fitted curve, though single readings scatter.

Each molecule was assayed against Phosphatidylinositol 5-phosphate 4-kinase type-2 alpha (Homo sapiens) (UniProt P48426) (assay: qHTS for Inhibitors of PI5P4K: Confirmation in Primary Assay). Conditions: PI5P4Kalpha enzyme, ADP-Glo luminescence, 60 min; series mostly up to 76.9 µM; activity change, negative = inhibition: at the top concentration.
Phosphatidylinositol 5-phosphate 4-kinase type-2 alpha (Homo sapiens), sequence (P48426 whole entry, looked up): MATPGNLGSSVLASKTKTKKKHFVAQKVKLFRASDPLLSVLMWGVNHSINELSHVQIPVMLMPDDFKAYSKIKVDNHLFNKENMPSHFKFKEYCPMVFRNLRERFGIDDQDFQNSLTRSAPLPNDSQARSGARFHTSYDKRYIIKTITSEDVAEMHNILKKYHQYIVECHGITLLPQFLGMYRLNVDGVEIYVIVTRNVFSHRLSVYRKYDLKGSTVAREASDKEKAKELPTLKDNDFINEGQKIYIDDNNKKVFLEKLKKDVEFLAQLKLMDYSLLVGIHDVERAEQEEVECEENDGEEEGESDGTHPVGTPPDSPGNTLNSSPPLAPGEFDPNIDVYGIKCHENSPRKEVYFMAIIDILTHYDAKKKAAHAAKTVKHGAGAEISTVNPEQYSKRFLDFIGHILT
Method in brief: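 Human PI5P4Kα activity was measured as ADP generation using ADP-Glo luminescence. Reactions ran 60 minutes at room temperature with 5 microM ATP in buffered conditions at pH 7.4 containing 5% DMSO.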
Further: nearly all actives have a fitted effect of over 65% in size.
On the % scale 0 is the no-effect control and ±100 the full control effect; potency means the concentration at half of the fitted maximal effect.

| Compound | activity change, negative = inhibition | Potency |
| --- | --- | --- |
| Cc1ccc(C)c(S(=O)(=O)Nc2ccc3oc(C)c(C(=O)O)c3c2)c1 |  | 15.8 µM (active) |
| Cc1cnc(NC(=O)CSc2c(Cl)cccc2Cl)s1 | -18.7% |  |
| CC(C)NC(=O)c1onc(CSc2ccccc2F)c1C(=O)O | -0.693% |  |
| Cn1nnc2cc(C(=O)NC3CC3)ccc21 | -7.92% |  |
| CC1Cc2ccccc2N1C(=O)COC(=O)CCc1nc2ccccc2c(=O)[nH]1 (stereo unspecified) | -11.1% |  |
| COc1ccc(C(=O)N2CCCC2(C)C(=O)O)cc1C(F)(F)F (stereo unspecified) | -0.629% |  |
| O=C(CN1CCN(c2ccccc2F)CC1)NCc1ccccc1 | 0.884% |  |
| O=c1c2ccccc2[nH]c2ccc(O)cc12 |  | 20 µM (active) |
| CCCn1c(=O)c2[nH]c(-c3ccc(S(=O)(=O)O)cc3)nc2n(CCC)c1=O |  | 14.1 µM (active) |
| Fc1cccc(Cc2c(-c3ccco3)nc3ccc(Cl)cn23)c1 | -18.6% |  |
| COc1ccc(C2=CC3=C(Br)C(=O)C(C)(OC(=O)c4cccs4)C(=O)C3=CO2)cc1 (stereo unspecified) |  | 22.4 µM (active) |
| COc1ccc(CCNC(=O)c2cc(-c3ccco3)nc3ccccc23)cc1 |  | 15.8 µM (active) |
| CN1CCN(C(c2ccc(Br)cc2)c2cc(Cl)c3cccnc3c2O)CC1 (stereo unspecified) |  | 15.8 µM (active) |
| COc1ccc(-c2cc(C(=O)Nc3ccccc3O)c3ccccc3n2)cc1 | -1.85% |  |
| O=C(O)C1Nc2c(Cl)cc(Cl)c(Cl)c2C2C=CCC12 (stereo unspecified) |  | 8.91 µM (active) |
| Cc1cccc(C)c1NC(=O)C(c1ccc(C(F)(F)F)cc1)n1c(=O)c(-c2ccco2)nc2ccccc21 (stereo unspecified) | -26.5% |  |

| Compound | activity change, negative = inhibition | Potency |
| --- | --- | --- |
| CN1CCN(S(=O)(=O)c2ccc(N3CCc4ccccc4C3)nc2)CC1 | -1.8% |  |
| COC(=O)CCC(=O)OC1(C)C(=O)C2=CN(CC3CC3)C(c3ccc(OC)cc3)=CC2=C(Br)C1=O (stereo unspecified) | -26% |  |
| CN(CC(=O)Nc1ccc(F)cc1)C(=O)c1cc(-c2ccco2)nc2ccccc12 |  | 14.1 µM (active) |
| Cc1cc2ccccc2nc1SCC(=O)NC1CCCC1 | 3.8% |  |
| CCN(CC(=O)Nc1ccc(OC)cc1)C(=O)c1ccc([N+](=O)[O-])cc1 | -0.54% |  |
| CS(=O)(=O)c1ccc(C(=O)Nc2nc(-c3ccco3)c(-c3ccco3)s2)cc1 | -27.4% |  |
| COc1ccccc1Cc1c(-c2ccco2)nc2c(C)cc(Br)cn12 | -11.9% |  |
| O=C(NCc1ccccc1)C(c1ccccc1)n1c(=O)c(-c2ccco2)nc2ccccc21 (stereo unspecified) | -24.1% |  |
| COc1cccc(NC(=O)CN(C)C(=O)c2cc(-c3ccco3)nc3ccccc23)c1 |  | 15.8 µM (active) |
| Cc1cc(Oc2ccc(C#N)cc2)nc(NCc2ccccc2)n1 | -2.08% |  |
| Cc1cccc(S(=O)(=O)NC(=O)C2(C)CCN2C(=O)Cc2cc(F)ccc2F)c1 (stereo unspecified) | -1.58% |  |
| Cc1ccc(NC(=O)c2cccc(C(=O)Nc3ccc(C)cc3C(=O)O)c2)c(C(=O)O)c1 |  | 8.91 µM (active) |
| CCOc1ccc(CCNS(=O)(=O)c2cn(C)cn2)cc1OCC | -0.0108% |  |
| CN(Cc1cn(-c2ccccc2)nc1-c1cc2ccccc2o1)C(=O)CCC(=O)O | -2.59% |  |
| CN(CC(=O)Nc1cccc(F)c1)C(=O)c1cccc(-n2cccc2)c1 |  | 10 µM (active) |
